HepG2 tox – HepG2 cytotoxicity, counter-screen for TGF-b inhibitors; Potency, µM (series often up to 46.1 µM), inactives show top-dose activity change, negative = cytotoxicity, hits mostly cytotoxic; AID 588856; actives 0.76% (n = 410,000); HepG2 CAGA-GFP viability, ATP luminescence, 18 h; also: potency is read from the fitted curve at half-maximal effect
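CellTiter-Glo luminescence gave cytotoxicity after 18 hours at 37 degrees C. The cells were HepG2 CAGA-GFP in 1% FBS DMEM, stimulated with 500 pg/mL TGF-beta after compound addition. %Activity was normalised to no-cell wells (complete cell-killing) and DMSO (no toxicity), and curves were fitted and classified.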
TGFb inhibitor – inhibitors of TGF-b signaling; HepG2 CAGA-GFP TGF-b/SMAD3 reporter, GFP fluorescence, 18 h; TGF-beta stimulated, 500 pg/mL final; Potency, µM (titrated, usually from 46.1 µM), for the others: at the top dose activity, negative = inhibition, most hits filed as inhibitors; actives 1.2% (n = 410,000); AID 588855; also: potency is read from the fitted curve at half-maximal effect; % is scaled to controls: 0 for no effect and ±100 for the full control effect; nearly all actives have a fitted effect of over 65% in size
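Read-out: total well GFP (ex488/em500-530) summed from mean per-cell fluorescence. Cells: HEPG2 CAGA-GFP, 1% FBS DMEM, 18 h at 37 degrees C with 500 pg/mL final TGF-beta. Unstimulated wells served as the full-inhibition control; stimulated DMSO wells = 0%.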
DT40 TDP1 no CPT – qHTS for Inhibitors of human tyrosyl-DNA phosphodiesterase 1 (TDP1): qHTS in cells in absence of CPT | actives 15% (n = 420,000) | Potency, µM (doses to about 46.2 µM), without a hit: top-dose activity change, negative = growth inhibition, actives largely listed as inhibitors | DT40 Tdp1-/- hTDP1 cells, no CPT, ATP luminescence, 48 h | AID 686978, 2013; also: potency is read from the fitted curve at half-maximal effect; % is scaled to controls: 0 for no effect and ±100 for the full control effect; nearly all actives have a fitted effect of over 55% in size
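DT40 Tdp1-/-;hTDP1 cells, no CPT (DMSO vehicle only), 400 cells/well; compounds pin-transferred; ≥48 hr, 37 °C; CellTiter-Glo 30 min RT dark, luminescence read.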
IL1B secr inh – blocks inflammasome-driven IL-1 beta release. actives 4.7% (n = 360,000). THP-1 LPS/ATP IL-1B secretion, AlphaLISA, 16 h; active compounds read low. activity change, % at 57.5 µM; in the data active = activity change below about -50%; inconclusive = mostly about -30% to -49%; also: % is scaled to controls: 0 for no effect and ±100 for the full control effect
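Secreted IL-1B measured by AlphaLISA bead assay after 16 h compound exposure of THP-1 cells; compounds (final up to 57.5 uM) added 1 h before LPS (250 ng/mL) and ATP (1.25 mM) stimulation; lower signal means less secretion.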
TDP1 cell CPT – growth inhibition of DT40 Tdp1-/-;hTDP1 cells with camptothecin (screen for TDP1 inhibitors); chicken DT40 Tdp1-/-;hTDP1 cells + 20 nM CPT, ATP luminescence, 48 h; Potency, µM (highest dose often 46.2 µM), for the others: at the highest dose activity change, negative = growth inhibition, actives largely listed as inhibitors; actives 12% (n = 420,000); also: potency is read from the fitted curve at half-maximal effect; % is scaled to controls: 0 for no effect and ±100 for the full control effect; nearly all actives have a fitted effect of over 55% in size
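Chicken DT40 Tdp1-/- cells stably complemented with human TDP1 were seeded at 400 cells/well in medium containing 20 nM camptothecin, exposed to pin-transferred compounds, and grown at 37 °C for at least 48 hr. Viability was read as ATP luminescence.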
TDP1 inh – TDP1 (human) enzyme inhibition; recombinant TDP1, AlphaScreen DNA substrate cleavage; actives 0.28% (n = 350,000); Potency, µM (titrated, usually from 130 µM), for the others: at the highest dose activity change, negative = inhibition, usual class: inhibitors; AID 485290; also: potency is read from the fitted curve at half-maximal effect; % is scaled to controls: 0 for no effect and ±100 for the full control effect; nearly all actives have a fitted effect of over 40% in size
Target sequence (Q9NUW8 whole entry, looked up): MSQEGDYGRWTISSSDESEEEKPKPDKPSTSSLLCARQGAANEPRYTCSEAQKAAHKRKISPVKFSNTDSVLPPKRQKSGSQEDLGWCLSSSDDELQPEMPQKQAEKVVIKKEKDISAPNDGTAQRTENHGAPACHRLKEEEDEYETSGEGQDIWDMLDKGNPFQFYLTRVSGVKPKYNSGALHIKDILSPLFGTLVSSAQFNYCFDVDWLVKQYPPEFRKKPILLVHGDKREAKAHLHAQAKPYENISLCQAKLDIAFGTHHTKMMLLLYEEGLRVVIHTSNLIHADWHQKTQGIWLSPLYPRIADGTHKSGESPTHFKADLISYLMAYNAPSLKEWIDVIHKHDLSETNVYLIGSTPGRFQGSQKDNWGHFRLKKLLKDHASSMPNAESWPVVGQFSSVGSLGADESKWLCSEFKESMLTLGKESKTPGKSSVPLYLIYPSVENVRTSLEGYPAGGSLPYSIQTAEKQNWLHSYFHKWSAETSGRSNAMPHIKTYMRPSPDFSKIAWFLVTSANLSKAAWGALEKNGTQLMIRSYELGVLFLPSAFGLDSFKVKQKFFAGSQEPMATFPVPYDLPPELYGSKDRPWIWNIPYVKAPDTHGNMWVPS
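AlphaScreen read-out: signal falls as enzyme removes the 3' tyrosine-FITC from a 5'-biotinylated DNA oligo (15 nM, 5 min, RT). Enzyme was E. coli-made recombinant Tdp1 at 1 nM, exposed to compound for 15 min beforehand; beads 10 ug/ml, 10 min.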
* marks the source's active call; other numbers are inactive results; ? = inconclusive; / = not tested or not shown; ! = not confirmed by another sample; [ ] = dose if it differs, or a comment. Hits are enriched below; roughly 18% of the tested compounds scored in any of these assays. Unless noted, calls follow the shape of the dose curve; as a rule, active = well fitted curve in the direction sought with a large enough effect; inconclusive = small, poorly fitted or top-dose-only effect, or another doubt; inactive = no such curve, though single readings can be large; an effect the other way counts as inactive or inconclusive.

SMILES	HepG2 tox	TGFb inhibitor	DT40 TDP1 no CPT	IL1B secr inh	TDP1 cell CPT	TDP1 inh
c1ccc(-c2cn(C[C@H]3CC[C@@H]([C@@H]4CC[C@H](Cn5cc(-c6ccccn6)nn5)O4)O3)nn2)nc1	4.9%	-24.5%	-23.5%	2.7	-28.5%	/
CCn1nc(C)cc1C(=O)N1CCCC(C(=O)c2ccc(OC)cc2C)C1 (centres undefined)	-1.4%	3.7%	9.2µM*	54.1	23.1µM*	2.3%
CCOC(=O)c1c(NC(=O)COc2cccc3c2CCN(CC)C3=O)sc2c1CCC2	-63.0%	4.8%	8.2µM*	-1.9	?	1.1%
Cc1cc(C(=O)Nc2cccc3ccccc23)c(C)o1	-17.7%	-3.0%	-22.2%	-11.2	23.1µM*	/
O=C(C1=C[C@H](c2csc3ccccc23)C[C@H](OCCCCO)O1)N1CCN(Cc2ccc3c(c2)OCO3)CC1	-6.5%	?	?	-54.2*	?	3.8%
CC(C)C(=O)Nc1nc2cc3c(cc2s1)OCO3	1.2%	5.1%	4.61µM*	18.9	5.17µM*	3.3%
O=c1c2[nH]c3ccccc3c2ncn1CCC1=CCCCC1	-15.3%	4.1%	-7.5%	49.0	-2.8%	-1.2%
COc1ccc(S(=O)(=O)Nc2cccc3c2O[C@H](CN(C)S(=O)(=O)c2ccc(Cl)cc2)[C@H](C)CN([C@H](C)CO)C3=O)cc1	-0.2%	?	18.4µM*	-17.6	?	1.4%
CCCN1C(=O)C2(c3ccccc31)c1c(oc3ccccc3c1=O)C(=O)N2CCO (centres undefined)	-5.9%	2.3%	-3.9%	/	-28.0%	1.2%
O=C(Nc1nc2ccccc2s1)C1CCN(C(=O)c2ccco2)CC1	-19.4%	-32.5%	14.6µM*	?	?	6.4%
CC1(C)CC(=O)C=C(c2ccc(-c3ccc(S(C)(=O)=O)cc3)cc2)C1=O	-22.2%	2.7%	11.6µM*	23.9	20.6µM*	/
COc1ccc(OCCCC(=O)NCCc2nc3ccccc3[nH]2)cc1	-2.5%	5.2%	-8.9%	56.4	-0.1%	2.5%
O=C(C1=C[C@H](c2ccccc2)C[C@H](OCc2ccc(CO)cc2)O1)N1CCN(Cc2ccccc2)CC1	-9.1%	0.2%	?	-60.1*	?	5.1%
O=C(Cn1ncc2c3ccccc3n(Cc3ccccc3F)c2c1=O)NCCCc1ccccc1	-0.3%	-19.7%	18.4µM*	/	?	0.0%
Cc1cc(NCCCN)nc(-c2ccccc2O)n1	-34.8%	?	?	-61.7*	?	-2.1%
CCc1ccc[n+](-c2[nH]c(=O)sc2/C=N/N=C(\[O-])c2cccnc2)c1	8.0%	10.4%	11.4%	0.0	-2.3%	-0.6%
COc1ccccc1CNc1cc(-c2cccnc2)ncn1	/	/	-18.4%	/	?	/
CC(=O)Nc1nnc(-c2ccco2)o1	19.1%	-1.0%	4.1%	-2.6	15.2%	3.6%
O=C(CNC(=O)OCc1ccccc1)NCC(=O)N1CCCC1C(=O)OCc1ccccc1 (centres undefined)	11.2µM*	?	-21.5%	-88.5*	?	1.9%
CC(=O)c1ccc(N(CC(=O)NC2CCS(=O)(=O)C2)S(=O)(=O)c2ccc(Cl)cc2)cc1 (centres undefined)	-0.5%	3.3%	-15.1%	-9.2	-8.6%	0.0%
CCCCNC(=O)C1(C)CCCCN1C(=O)c1ccc2ccccc2n1 (centres undefined)	-29.1%	?	?	-6.0	?	/
COc1ccc(C2NN=C(c3c[nH]c4ccccc34)C2O)cc1 (centres undefined)	-25.2%	?	?	-18.5	?	/
CCN1C(=O)CC(C(=O)Nc2ccc(OC)cc2)SC1=Nc1ccc(C)c(C)c1 (centres undefined)	-30.9%	3.4%	?	/	-24.2%	/
O=C(Nc1ccc(F)cc1)Nc1ccc2c(c1)OCO2	-0.4%	1.6%	?	-21.1	9.2µM*	10.3%
CN1CCN(S(=O)(=O)c2cccc(C(=O)Nc3cc(Cl)ccc3N3CCOCC3)c2)CC1	-26.7%	-11.2%	-29.2%	-19.5	-10.8%	3.9%
SMILES	HepG2 tox	TGFb inhibitor	DT40 TDP1 no CPT	IL1B secr inh	TDP1 cell CPT	TDP1 inh
C/C(=N\Nc1cc(C)nc(-c2ccccc2O)n1)c1ccccc1	-18.7%	-11.3%	?	-67.7*	?	-5.1%
C=CCOCC/C=C1/c2ccccc2C(OC)C1C (centres undefined)	/	/	/	/	/	7.9%[21 µM]
Cc1cc(C)n(-c2nc(Nc3ccccc3C)nc(-n3nc(C)cc3C)n2)n1	/	/	/	/	/	9.6%
Cc1ccc(C2CC(c3cccs3)=NN2C(=O)CSC2=NCCS2)cc1 (centres undefined)	-31.7%	?	?	/	?	2.2%
NNC(=O)CNC(c1ccccc1)c1cc(Br)ccc1N (centres undefined)	2.2%	-6.3%	-13.4%	-72.2*	8.3%	4.2%
Cn1cc(-c2cc3n(n2)CCC(=O)N3CCCC(=O)Nc2ccc(Cl)cc2)c2ccccc21	0.8%	1.5%	?	/	?	11.2%
CN(CC(=O)Nc1ccccc1N1CCOCC1)S(=O)(=O)c1ccc(Cl)cc1	2.5%	-31.8%	?	-3.5	20.6µM*	4.0%
Cc1ccc(S(=O)(=O)NCC(c2cccnc2)N2CCc3ccccc32)cc1 (centres undefined)	-36.2%	?	?	-0.8	?	9.1%
O=C1C(=C(c2ccccc2)c2ccccc2)Nc2ccccc21	2.7%	-26.7%	14.6µM*	9.6	13µM*	12.9%
CN(CC(=O)NCc1ccco1)S(=O)(=O)c1ccc2c(c1)c(=O)n(C)c(=O)n2C	-0.8%	-0.7%	1.9%	9.6	-0.1%	/
COC(=O)c1ccc(Oc2nc(Nc3ccccc3)nc(N(C)C)n2)cc1	0.2%	-2.2%	20.6µM*	-0.7	?	5.5%
COc1cccc(CC(=O)OCC(=O)N(C)CC(=O)Nc2ccc(Cl)c(C(F)(F)F)c2)c1	4.0%	-1.8%	-23.1%	4.6	-15.7%	0.0%
